According to the supplement of paper PMC9694430:
Where a name gives a salt, the structure may show the parent alone.

What was measured:
Experiment in all cases: thermal shift delta Tm vs DMSO control; higher = stronger stabilization (binding)
Details in all cases: 12.5 µM; protein concentration 2 µM
LOC_OS02G45750-cb003 = system: LOC_OS02G45750-cb003
Procedure, shortened: (§1)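 Heating from 25°C to 95°C at 0.05°C/s, fluorescence was recorded for 19.5 μl wells of 2 μM E. coli-expressed, purified rice kinase domain in 100 mM potassium phosphate pH 7.5, 150 mM NaCl, 10% glycerol and 5 × SYPRO Orange with compound in DMSO. Boltzmann fits gave melting temperatures for this differential scanning fluorimetry assay. The shift reported is the mean of three replicates against the DMSO-only protein.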

LOC_OS02G54510-cb004 = system: LOC_OS02G54510-cb004
Procedure, shortened: as §1

LOC_OS03G04050-cb001 = system: LOC_OS03G04050-cb001
Procedure, shortened: as §1

LOC_OS03G12390-cb001 = system: LOC_OS03G12390-cb001
Procedure, shortened: as §1

LOC_OS03G27990-cb004 = system: LOC_OS03G27990-cb004
Procedure, shortened: as §1

LOC_OS03G50450-cb001 = system: LOC_OS03G50450-cb001
Procedure, shortened: as §1

LOC_OS03G50810-cb003 = system: LOC_OS03G50810-cb003
Procedure, shortened: as §1

LOC_OS04G35114-cb001 = system: LOC_OS04G35114-cb001
Procedure, shortened: as §1

LOC_OS04G38480-cb003 = system: T1, LOC_OS04G38480-cb003
T1 sequence (whole entry): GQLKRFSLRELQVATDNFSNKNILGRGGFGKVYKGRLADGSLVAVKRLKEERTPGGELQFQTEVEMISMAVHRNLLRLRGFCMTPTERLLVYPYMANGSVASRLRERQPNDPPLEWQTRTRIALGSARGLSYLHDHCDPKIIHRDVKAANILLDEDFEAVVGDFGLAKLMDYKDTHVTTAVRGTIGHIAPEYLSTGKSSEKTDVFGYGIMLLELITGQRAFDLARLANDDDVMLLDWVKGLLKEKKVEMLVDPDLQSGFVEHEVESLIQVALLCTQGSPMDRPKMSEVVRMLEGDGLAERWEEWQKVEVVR
Procedure, shortened: as §1

LOC_OS04G41100-cb001 = system: T2, LOC_OS04G41100-cb001
T2 sequence (whole entry): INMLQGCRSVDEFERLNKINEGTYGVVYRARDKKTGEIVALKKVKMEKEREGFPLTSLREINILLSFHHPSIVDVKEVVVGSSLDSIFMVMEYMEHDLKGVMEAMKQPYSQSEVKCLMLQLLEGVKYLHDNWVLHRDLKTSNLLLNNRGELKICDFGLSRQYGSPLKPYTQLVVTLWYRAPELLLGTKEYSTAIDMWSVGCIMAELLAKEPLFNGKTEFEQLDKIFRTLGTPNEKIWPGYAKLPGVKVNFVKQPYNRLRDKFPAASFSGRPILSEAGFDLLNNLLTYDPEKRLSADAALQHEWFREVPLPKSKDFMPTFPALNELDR
Procedure, shortened: as §1

LOC_OS04G57630-cb004 = system: LOC_OS04G57630-cb004
Procedure, shortened: as §1

LOC_OS05G07850-cb002 = system: LOC_OS05G07850-cb002
Procedure, shortened: as §1

LOC_OS05G16824-cb004 = system: LOC_OS05G16824-cb004
Procedure, shortened: as §1

LOC_OS05G28520-cb001 = system: LOC_OS05G28520-cb001
Procedure, shortened: as §1

LOC_OS05G30820-cb001 = system: LOC_OS05G30820-cb001
Procedure, shortened: as §1

LOC_OS05G43570-cb004 = system: LOC_OS05G43570-cb004
Procedure, shortened: as §1

LOC_OS06G16330-cb003 = system: LOC_OS06G16330-cb003
Procedure, shortened: as §1

LOC_OS06G22820-cb001 = system: T3, LOC_OS06G22820-cb001
T3 sequence (whole entry): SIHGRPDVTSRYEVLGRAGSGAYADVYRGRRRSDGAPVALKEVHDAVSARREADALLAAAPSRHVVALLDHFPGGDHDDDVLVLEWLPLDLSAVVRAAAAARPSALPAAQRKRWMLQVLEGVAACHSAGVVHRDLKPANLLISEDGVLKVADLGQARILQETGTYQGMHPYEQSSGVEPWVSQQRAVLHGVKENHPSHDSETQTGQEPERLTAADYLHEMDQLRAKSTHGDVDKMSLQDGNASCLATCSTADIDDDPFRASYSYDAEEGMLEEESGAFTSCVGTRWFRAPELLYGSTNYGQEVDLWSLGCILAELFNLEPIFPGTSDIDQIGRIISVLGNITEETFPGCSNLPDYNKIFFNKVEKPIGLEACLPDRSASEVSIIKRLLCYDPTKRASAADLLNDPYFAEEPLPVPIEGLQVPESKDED
Procedure, shortened: as §1

LOC_OS07G06570-cb004 = system: LOC_OS07G06570-cb004
Procedure, shortened: as §1

LOC_OS07G07230-cb001 = system: LOC_OS07G07230-cb001
Procedure, shortened: as §1
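Also: purified Escherichia coli-expressed rice kinase domain construct.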

LOC_OS06G16330-cb003, sequence (as listed by the source): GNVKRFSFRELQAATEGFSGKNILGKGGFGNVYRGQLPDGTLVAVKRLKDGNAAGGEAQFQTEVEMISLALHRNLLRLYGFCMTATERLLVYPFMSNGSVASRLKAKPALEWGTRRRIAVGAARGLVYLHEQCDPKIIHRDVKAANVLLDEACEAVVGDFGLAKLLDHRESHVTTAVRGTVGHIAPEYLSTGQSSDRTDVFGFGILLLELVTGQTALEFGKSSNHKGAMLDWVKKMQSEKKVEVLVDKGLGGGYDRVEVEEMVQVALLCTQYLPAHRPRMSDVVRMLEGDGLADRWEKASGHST

SMILES	thermal shift delta Tm (LOC_OS02G45750-cb003)	thermal shift delta Tm (LOC_OS02G54510-cb004)	thermal shift delta Tm (LOC_OS03G04050-cb001)	thermal shift delta Tm (LOC_OS03G12390-cb001)	thermal shift delta Tm (LOC_OS03G27990-cb004)	thermal shift delta Tm (LOC_OS03G50450-cb001)	thermal shift delta Tm (LOC_OS03G50810-cb003)	thermal shift delta Tm (LOC_OS04G35114-cb001)	thermal shift delta Tm (LOC_OS04G38480-cb003)	thermal shift delta Tm (LOC_OS04G41100-cb001)	thermal shift delta Tm (LOC_OS04G57630-cb004)	thermal shift delta Tm (LOC_OS05G07850-cb002)	thermal shift delta Tm (LOC_OS05G16824-cb004)	thermal shift delta Tm (LOC_OS05G28520-cb001)	thermal shift delta Tm (LOC_OS05G30820-cb001)	thermal shift delta Tm (LOC_OS05G43570-cb004)	thermal shift delta Tm (LOC_OS06G16330-cb003)	thermal shift delta Tm (LOC_OS06G22820-cb001)	thermal shift delta Tm (LOC_OS07G06570-cb004)	thermal shift delta Tm (LOC_OS07G07230-cb001)
CN1CCC(Nc2nc(Nc3ccc(Oc4ccccc4)cc3)c3c(=O)[nH]cc(Br)c3n2)CC1	6.91 °C	0.98 °C	0.8 °C	2.05 °C	1.75 °C	1.67 °C	2.6 °C	4.37 °C	2.13 °C	0.75 °C	1.8 °C	7.31 °C	9.77 °C	1.25 °C	1.19 °C	1.11 °C	2.6 °C	0.71 °C	-0.18 °C	-0.18 °C
O=c1c(-c2ccc(O)cc2)coc2cc(O)cc(O)c12 [Genistein]	-0.47 °C	-0.37 °C	-0.01 °C	1.8 °C	0.92 °C	0.14 °C	0.36 °C	-1.3 °C	-1.76 °C	-0.75 °C	-1.09 °C	5.31 °C	-0.94 °C	-0.31 °C	0.78 °C	0.36 °C	0.87 °C	0.81 °C	-0.45 °C	0.02 °C
O=C1NC(=O)/C(=C/c2ccc(-c3ccc(F)cc3O)o2)S1	2.33 °C	0.67 °C	1.72 °C	5.37 °C	1.51 °C	3.59 °C	2.55 °C	4.85 °C	4.16 °C	1.17 °C	1.54 °C	6.53 °C	3.79 °C	1.52 °C	1.01 °C	2.03 °C	3.28 °C	2.41 °C	1.83 °C	0.13 °C
Cc1ccc(NC(=O)c2ccc(CN3CCN(C)CC3)cc2)cc1Nc1nccc(-c2cccnc2)n1 [Imatinib (STI571)]	1.17 °C	0.22 °C	0.47 °C	-0.05 °C	0.26 °C	0.4 °C	0.42 °C	0.92 °C	0.88 °C	0.5 °C	0.39 °C	2.43 °C	-0.13 °C	0.71 °C	0.5 °C	0.23 °C	0.3 °C	0.22 °C	1.37 °C	0.97 °C
Cc1[nH]nc2ccc(-c3cncc(OC[C@@H](N)Cc4ccccc4)c3)cc12	2.29 °C	0.14 °C	0.35 °C	3.08 °C	0.34 °C	0.59 °C	1.41 °C	1.06 °C	0.62 °C	1.9 °C	0.79 °C	6.97 °C	1.39 °C	0.6 °C	0.56 °C	1.24 °C	0.93 °C	0.49 °C	0.93 °C	0 °C
O=C(NCc1ccccc1)c1csc(Nc2ccncn2)n1 [Thiazovivin]	0.91 °C	0.46 °C	0.67 °C	1.49 °C	0.04 °C	0.18 °C	0.53 °C	1.56 °C	0.41 °C	0.67 °C	0.16 °C	2.6 °C	-1.42 °C	0.2 °C	0.36 °C	1.22 °C	0.41 °C	0.56 °C	0.66 °C	-0.04 °C
CC(C)c1cnn2c(NCc3ccccc3)cc(NCCCCCCN)nc12	0.67 °C	0.22 °C	0.33 °C	-0.19 °C	0.14 °C	0.34 °C	0.19 °C	0.56 °C	-0.44 °C	0.32 °C	-0.33 °C	-0.23 °C	-2.84 °C	0.27 °C	0.42 °C	0.43 °C	-0.05 °C	0.96 °C	1.35 °C	0.18 °C
Nc1ncccc1-c1nc2ccc(-c3ccccc3)nc2n1-c1ccc(C2(N)CCC2)cc1 [Miransertib (ARQ 092) HCl]	0.57 °C	-0.18 °C	0.2 °C	-0.09 °C	0.04 °C	0.49 °C	-0.05 °C	0.38 °C	0.6 °C	0.18 °C	-0.29 °C	1.08 °C	-5.68 °C	-0.2 °C	0.04 °C	0.09 °C	-0.91 °C	0.24 °C	1.32 °C	0.36 °C
COC(=O)Nc1ccc(-c2nc(N3CCOCC3)c3cnn(C4CCN(C(=O)OC)CC4)c3n2)cc1	0 °C	-0.07 °C	0.1 °C	0.08 °C	-0.05 °C	0.08 °C	0.17 °C	0.06 °C	0.81 °C	0.47 °C	0.06 °C	0.49 °C	-0.54 °C	-0.26 °C	0.57 °C	0.65 °C	-0.2 °C	0.4 °C	0.99 °C	-0.41 °C
CC(C)(CCCCCC(O)CCCCCC(C)(C)C(=O)O)C(=O)O	0.72 °C	0.34 °C	0.51 °C	-0.22 °C	0.25 °C	0.67 °C	0.41 °C	0.9 °C	2.27 °C	0.2 °C	0.04 °C	0.87 °C	0.14 °C	0.47 °C	0.38 °C	0.54 °C	-0.14 °C	0.48 °C	0.64 °C	-0.4 °C
CCn1c(-c2nonc2N)nc2cnc(Oc3cccc(NC(=O)c4ccc(OCCN5CCOCC5)cc4)c3)cc21	-0.36 °C	0.27 °C	0.38 °C	0.99 °C	0.4 °C	-0.03 °C	0.42 °C	0.1 °C	2.03 °C	0.94 °C	0.7 °C	1.97 °C	-1.49 °C	1.05 °C	0.73 °C	0.77 °C	-0.54 °C	0.79 °C	0.87 °C	0.15 °C
Oc1c2ccccc2c2c3c(cccc13)N=N2	8.26 °C	0.51 °C	0.73 °C	5.6 °C	3.39 °C	2.66 °C	2.79 °C	6.42 °C	2.04 °C	1.69 °C	2.27 °C	9.83 °C	9.67 °C	0.7 °C	1.62 °C	1 °C	5.84 °C	0.87 °C	1.14 °C	-0.13 °C
